Screening data: PubChem, National Center for Advancing Translational Sciences (NCATS)
G9a block: blocks human histone lysine methyltransferase G9a; Q96KQ7; G9a H3K9 monomethylation, AlphaScreen, 2 h; Potency, µM (titrated, usually from 102 µM), without a hit: at the highest dose activity, negative = inhibition, usual class: inhibitors; 350,000 tested, 8.8% active; AID 504332; further: on the % scale 0 is the no-effect control and ±100 the full control effect; nearly all actives have a fitted effect of over 75% in size
Target sequence (Q96KQ7 913-1193 limits assumed): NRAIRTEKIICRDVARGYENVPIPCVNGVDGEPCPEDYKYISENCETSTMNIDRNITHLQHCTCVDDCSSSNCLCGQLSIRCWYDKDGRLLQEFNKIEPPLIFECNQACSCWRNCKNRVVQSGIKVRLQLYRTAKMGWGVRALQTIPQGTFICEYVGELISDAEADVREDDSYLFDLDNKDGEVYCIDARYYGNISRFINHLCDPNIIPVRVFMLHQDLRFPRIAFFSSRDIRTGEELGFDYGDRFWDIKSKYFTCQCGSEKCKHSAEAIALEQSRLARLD
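Compounds were preincubated with 20 nM G9a for 15 min, after which biotinylated H3K9 peptide (500 nM) and SAM (20 uM) started a 2 h room-temperature reaction. Monomethylated product was quantified by antibody-based AlphaScreen chemiluminescence.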
BAZ2B inh: BAZ2B (human) inhibition. Q9UIF8. AlphaScreen BAZ2B-H3K14Ac peptide displacement. Potency, µM (top dose mostly 114 µM), for the others: top-dose activity change, negative = inhibition, usual class: inhibitors. 360,000 tested, 4.4% active. AID 504333; further: on the % scale 0 is the no-effect control and ±100 the full control effect; nearly all actives have a fitted effect of over 60% in size
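Protein-peptide AlphaScreen: BAZ2B 50 nM, b-H3K14Ac 50 nM, 1x PBS pH 7.4 + 0.01% Tween-20. Preincubation 30 min RT; cpd 30 min RT (top 110 uM); beads 20 min RT, light-protected.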
PLK1 PBD block: blocks phosphopeptide binding to human PLK1 polo-box domain; P53350; Plk1 PBD binding of FITC phosphopeptide, fluorescence polarization; Potency, µM, for the others: max response, negative = inhibition, actives largely listed as inhibitors; 360,000 tested, 2.8% active; further: series mostly up to about 57 µM; on the % scale 0 is the no-effect control and ±100 the full control effect; nearly all actives have a fitted effect of over 65% in size
Sfp inh: Sfp phosphopantetheinyl transferase inhibition. Q9F4F7. AID 1490. Biochemical Sfp PPTase activity, qHTS. Potency, µM, for inactives: largest response in the series, negative = inhibition, actives largely listed as inhibitors. 310,000 tested, 3.5% active;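 further: the enzyme is Sfp with the accession as filed and its product quenches rhodamine fluorescence; 0% = enzyme reaction without inhibitor and -100% = no enzyme wells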
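After 15 min at room temperature with compound, 15 nM Sfp received 5 uM rhodamine-CoA plus 12.5 uM BHQ-2-ybbR (50 mM Hepes pH 7.6, 10 mM MgCl2). Rate came from the fluorescence difference over 30 min, ex 525/em 598 nm.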
JMJD2A Tudor inh: blocks the human JMJD2A Tudor domain; AlphaScreen JMJD2A-Tudor / H3K4me3 peptide binding; Potency, µM (top dose mostly 114 µM), for the others: top-dose activity change, negative = inhibition, hits mostly inhibitors; 390,000 tested, 4.4% active; AID 504339; further: on the % scale 0 is the no-effect control and ±100 the full control effect; nearly all actives have a fitted effect of over 50% in size
HP1b chromo inh: HP1-beta chromodomain-methylated histone interaction inhibition; AID 540317; AlphaScreen HP1-beta / biotin-H3K9me3 peptide binding; Potency, µM (titrated, usually from 114 µM), for inactives: at the highest dose activity change, negative = inhibition, usual class: inhibitors; P83916; 390,000 tested, 0.56% active; further: nearly all actives have a fitted effect of over 70% in size
Target sequence (P83916 whole entry, looked up): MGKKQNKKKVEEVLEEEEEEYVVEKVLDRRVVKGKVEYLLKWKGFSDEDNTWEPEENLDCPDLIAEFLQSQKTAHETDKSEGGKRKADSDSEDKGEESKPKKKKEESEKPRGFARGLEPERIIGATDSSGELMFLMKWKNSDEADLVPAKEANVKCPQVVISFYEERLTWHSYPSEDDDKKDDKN
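HP1-beta protein (50 nM final) preincubated 30 min at room temperature with biotinylated H3(1-18)K9me3 peptide (50 nM) in PBS pH 7.4, 0.01% Tween-20, then compound added for 30 min. AlphaScreen streptavidin donor/nickel chelate acceptor beads (10 ug/mL final), 30 min dark, luminescence read.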
The depositor's hits bear a star; ? = inconclusive; . = not tested or not shown; [ ] = remark or other dose. Only some compounds are listed: those with a hit (about 12% of all), similar ones and a draw of the others. The call rests on the fitted dose curve; in most records, active means well fitted curve in the direction sought with a large enough effect; inconclusive means small, poorly fitted or top-dose-only effect, or another doubt; inactive means no such curve, though single readings can be large; an effect the other way counts as inactive or inconclusive. Potency means the concentration at half of the fitted maximal effect.

SMILES	G9a block	BAZ2B inh	PLK1 PBD block	Sfp inh	JMJD2A Tudor inh	HP1b chromo inh
O=C(Cn1cnc([N+](=O)[O-])c1)NCCc1ccccc1	28µM*	-29%	-1%	5%	-8%	21%
COc1ccc(CN2CCN(c3ncccn3)CC2)c(C)c1C	4.5µM*	56µM*	-12%	-21%	18µM*	?
O=C(c1ccc(C(F)(F)F)cc1)N1CCC(=O)N([C@H](COCc2ccc(Cl)cc2)Cc2ccccc2)CC1	?	.	7%	-22%	.	.
O=C(NNC(=S)NCC1CCCO1)c1cccc(S(=O)(=O)N2CCOCC2)c1 (stereo not drawn)	50µM*	-3%	-18%	27%	-10%	20%
O=C1NC(=S)S/C1=C\c1coc2ccccc2c1=O	50µM*	?	?	2%	?	33%
O=C(/C=C/c1ccccc1[N+](=O)[O-])N1CCN(c2ccccc2F)CC1	56µM*	?	-2%	0%	-30%	14%
O=C(Nc1ccccc1N1CCCCC1)c1ccc(-c2ccc(Cl)cc2)o1	-8%[59 µM]	-24%	27µM*	-11%	?	6%
CCNC(=S)N/N=C(\C)c1cccc(OC)c1	-33%	-34%	-2%	?	-2%	48%
COc1ccc(C(=O)NC2CCCc3c2cnn3-c2cccc(C)c2C)o1 (stereo not drawn)	?	-25%	-5%	11%	-31%	-1%[57 µM]
O=C(Oc1cc(Cl)ccc1Cl)c1ccc(N2CCOCC2)c([N+](=O)[O-])c1	?	?	4%	-3%	35µM*	?
CC(C)c1ccc2c(c1)C(=O)NC(C)(C)C2	11%	-5%	27µM*	12%	?	17%
Cc1ccc(C(=O)Nc2nnc(CC(=O)N/N=C/c3ccc(O)c(O)c3)s2)cc1	-31%[2.33 µM]	79µM*	-22%	-13%	?	-24%
CCOCCCNC(=O)c1cc2c(=O)[nH]c3ccccc3c2n1C	32%[59 µM]	.	.	.	?	67%
O=[N+]([O-])c1ccccc1/C=N/N1CCN(c2ccccn2)CC1	?	13µM*	-10%	5%	?	-11%
CCCCNC(=S)Nc1ccccc1Cc1ccccc1	0%	50µM*	-17%	4%	-25%	13%
O=C(CSc1nc(-c2ccccc2F)nc2cc(=O)[nH]n12)Nc1cccc(C(F)(F)F)c1	-29%[59 µM]	?	.	.	?	-20%
Cc1ccc(CNc2ccc(-c3nc(-c4ccccn4)no3)cc2[N+](=O)[O-])cc1	-49%[59 µM]	?	.	.	-11%	56%
CCc1ccccc1N(CC(=O)N1CCN(c2ccc(F)cc2)CC1)S(C)(=O)=O	79µM*	-10%	-2%	15%	?	20%
COc1ccc2c(c1)C(=O)[C@@H](OC(=O)Nc1ccc(C)c(Br)c1)[C@H](c1ccc(OC)c(Br)c1)O2	.	.	.	-6%	.	.
CCCCC/C=C\C/C=C\C/C=C\C=C\C1CCCC(=O)O1 (stereo not drawn)	.	.	.	0%	.	.
CCOCCCN(Cc1ccco1)S(=O)(=O)c1cc2c(cc1Cl)NC(=O)CO2	-6%[59 µM]	-12%	.	.	-27%	13%[57 µM]
COC(=O)Cc1cc(=O)n2[nH]cnc2n1	-33%[0.501 µM]	79µM*	-4%	-9%	-11%	13%
COc1ccccc1C(=O)N1CCN(c2cccc(Cl)c2)CC1	14%[59 µM]	-4%	24µM*	-14%	-30%[11.4 µM]	-6%
O=C(N/N=C/c1ccncc1)c1ccccc1[N+](=O)[O-]	10%[59 µM]	-16%	-4%	3%	-6%	39%
CCCNC(=O)N1c2ccccc2Sc2ccccc21	.	1%	-3%	7%	3%	16%
NC(=O)NOCc1ccc(Cl)cc1Cl	4%	2%	27µM*	16%	-3%[11.4 µM]	-10%
